Experimental data as given in PubChem BioAssay AID1645850 (National Center for Advancing Translational Sciences (NCATS), 2021).
Results filed as inconclusive are left out. Active and inactive are the calls of the source. Calls come from the whole dose curve; as a rule, active = well fitted curve in the direction sought with a large enough effect in the repeat runs; inconclusive = weak or mixed curves, or another doubt; inactive = no such curve, though single readings can be large or run the other way.

assay: Comparison of Janus kinase inhibitors to block the type I interferon pathway in human skeletal muscle cells: CTG Counterscreen; conditions: human skeletal muscle cells viability, CellTiter-Glo ATP luminescence; series mostly up to 45.9 µM; activity change, negative = cytotoxicity: at the top concentration
From the text: Assay Submitter (PI): Travis B. Kinder Ph.D.
National Center for Advancing Translational Sciences (NCATS)
The family of Janus kinases (JAK1, JAK2, JAK3, TYK2) mediate signal transduction from cytokine receptors through phosphorylation and activation of intracellular signaling pathways and transcription factors. Small molecule antagonists of JAKs (jakinibs) have been developed with varying selectivity for the use in malignancies and immune regulation. […] We have assayed a library of 48 jakinibs for their ability to inhibit the JAK1/TYK2-dependent type I interferon (IFN) - major histocompatibility complex (MHC) class I pathway in human skeletal muscle cells genome-engineered to fuse a pro-luminescent HiBiT peptide to endogenous MHC class I.
The assay utilized CRISPR/Cas9 genome-engineered immortalized human myoblasts, C25cl48, where a pro-luminescent reporter HiBit was fused to the C-terminus of endogenous MHC class I allele HLA-B*08:01 (HLA-B HiBit myoblasts) (Kinder et al., 2020). HiBit is an 11 amino acid fragment of NanoLuc luminescent reporter (Promega Corporation), and when complexed to the larger LgBit fragment, the reconstituted enzyme produces light in the presence of furimazine substrate. Briefly, HLA-B HiBit myoblasts were plated into 1536-well plates, treated with 4.0 ng/ml human IFN-beta and 48 jakinibs in an 11-point, 1:3 titration with a high final concentration of 46 uM. After 24 hrs of treatment, cells were assayed by CellTiter-Glo Luminescent Cell Viability Assay (Promega) and luminescence measured by a ViewLux 1430 Ultra HTS (Perkin Elmer).
1. Kinder TB, Dranchak PK, Inglese J. High-Throughput Screening to Identify Inhibitors of the Type I Interferon-Major Histocompatibility Complex Class I Pathway in Skeletal Muscle. ACS Chem Biol. 2020 Jul 17;15(7):1974-1986. doi: 10.1021/acschembio.0c00343
PROTOCOL TABLE (as described by Inglese et al., 2007)
SEQUENCE No. (e.g., 1, 2, 3, etc.); PARAMETER (e.g., Cells, Incubation, Reagent, etc.); VALUE; DESCRIPTION
1a; Cells; 5 uL; Seed 250 cells/well with a Multidrop Combi (Thermo Scientific) into two Greiner 1536 well white/solid bottom, high base, TC plates (789173-F) in 5 ul/well of growth medium (GM) without dexamethasone into columns 1+2
1b; Cells; 5 uL; Seed 250 cells/well with a Multidrop Combi (Thermo Scientific) into two Greiner 1536 well white/solid bottom, high base, TC plates (789173-F) in 5 ul/well of GM without dexamethasone + 4 ng/ml IFN-beta into columns 3 - 48. Add metal lids with gas-exchange holes.
2; Incubate; 30 min; Incubate at 37C, 5% CO2, 95% RH
3; Compounds; 23 nl; Transfer DMSO control and library compounds in DMSO with Pin Tool (Wako)
4; Incubate; 24 hrs; Incubate at 37C, 5% CO2, 95% RH
5; Dispense; 2.5 ul; Add CellTiter Glo lytic reagent with a BioRAPTR FRD (Beckman Coulter)
6; Incubate; 10 min; Incubate in the dark at ambient temperature for lysis
7; Detector; 5 sec; Measure luminescence with ViewLux 1430 Ultra HTS (Perkin Elmer). Settings: Exposure = 2 sec, Gain = High, Speed = Slow, Binning = 2X
NOTES (numbers refer to sequence above)
1; HLA-B HiBit myoblasts cultured in GM - 4:1 ratio DMEM Glutamax (Thermo Fisher, 10566) : M199 (Thermo Fisher, 11150), 10% FBS (Hyclone Standard), 1% Pen/Strep, 50 ug/ml fetuin, 10 ng/ml hEGF, 1 ng/ml bhFGF, 10 ug/ml insulin, 0.4 ug/ml dexamethasone (supplements from Promocell, C-39360). […] Recombinant human IFN-beta (Peprotech, 300-02BC) was reconstituted in water, diluted in GM, and aliquots stored at -80C until day of use.
3; Control plate contained DMSO in columns 1 and 4, digitonin (Sigma, D141) cytotoxicity control in DMSO at 20 mM in column 2, and ruxolitinib (Selleckchem, S1378) inhibitor control in DMSO 16-point, 1:2 titration, high concentration = 17 mM in column 3. Digitonin and ruxolitinib stocks were reconstituted at 20 and 50 mM in DMSO and aliquots stored at -20C. […]

Row | SMILES | activity change, negative = cytotoxicity
1 | CCCS(=O)(=O)NC1CC(N(C)c2ncnc3[nH]ccc23)C1 (configuration not stated) | 5.82% (inactive)
2 | CC[C@@H]1CN(C(=O)NCC(F)(F)F)C[C@@H]1c1cnc2cnc3[nH]ccc3n12 | -28.6% (inactive)
3 | [2H]C([2H])([2H])NC(=O)c1nnc(NC(=O)C2CC2)cc1Nc1cccc(-c2ncn(C)n2)c1OC | -10.7% (inactive)
4 | C[C@@H]1CCN(C(=O)CC#N)C[C@@H]1N(C)c1ncnc2[nH]ccc12 | 3.19% (inactive)
5 | O=C(Nc1ccc(-c2ccnc(Nc3ccc(N4CCOCC4)cc3)n2)cc1)[C@@H]1CCCN1 | 12.2% (inactive)
6 | N#CCNC(=O)c1ccc(-c2ccnc(Nc3ccc(N4CCOCC4)cc3)n2)cc1 | -19.9% (inactive)
7 | Cc1cc(Nc2cc(CN3CCOCC3)c3nc(C)c(Cc4ccc(Cl)cc4F)n3n2)n[nH]1 | -19% (inactive)
8 | N#C/C(=C\c1ccc(O)c(O)c1)C(=O)NCc1ccccc1 | 1.73% (inactive)
9 | CNS(=O)(=O)CC1CCC(N(C)c2ncnc3[nH]ccc23)CC1 (configuration not stated) | 15% (inactive)
10 | Cn1cc(Nc2nccc(N3C[C@H]4CC[C@@H](C3)N4C(=O)[C@@H]3CC3(F)F)n2)cn1 | -24.6% (inactive)
11 | CCS(=O)(=O)N1CC(CC#N)(n2cc(-c3ncnc4[nH]ccc34)cn2)C1 | 1.82% (inactive)
12 | CN(C)c1ccc(Nc2nc(N)n(C(=O)c3c(F)cccc3F)n2)cc1 | -10.4% (inactive)
13 | CC(C)(O)C(=O)N1CCN(c2ccc(C(F)(F)F)c(C3=C(c4c[nH]c5ccccc45)C(=O)NC3=O)c2)CC1 | -7.18% (inactive)
14 | CC(C)(C)NC(=O)Nc1cccc(Nc2ncc(F)c(NC(C)(C)CO)n2)c1 | 6.2% (inactive)
15 | CCn1c(C(=O)N(C2CC2)C2CC2)cc2c3c(ncn3C)c(Nc3cc(C)n(C)n3)nc21 | -17.3% (inactive)
16 | C=CC(=O)Nc1ccc(F)c(-c2ncnc3[nH]cc(C(=O)OCC)c23)c1 | 3.28% (inactive)
17 | NC(=O)c1cnc2[nH]ccc2c1NC1C2CC3C[C@H]1CC(O)(C3)C2 (some centres not stated) | 1.18% (inactive)
18 | CC1(C)CN(C(=O)c2ccc(-c3cccc4nc(NC(=O)C5CC5)nn34)cc2)C1 | 7.08% (inactive)
19 | CC[C@@](C)(Nc1ccnc(-c2c[nH]c3ncccc23)n1)C(=O)NCC(F)(F)F | 5.31% (inactive)
20 | CC(C)(C)NS(=O)(=O)c1ccc(-c2ccc3[nH]nc(N)c3c2)cc1 | 15.9% (inactive)
21 | O=C(Nc1ccnc(NC(=O)C2CC2)c1)c1c(Cl)cccc1Cl | 8.25% (inactive)
22 | CCS(=O)(=O)N1CCN(c2ccc(Nc3ncc(C(N)=O)c(NC4CC4)n3)cc2)CC1 | 1.99% (inactive)
23 | Cc1oncc1C(=O)Nc1ccc(C(F)(F)F)cc1 | -6.1% (inactive)
24 | CN1CCN(c2cccc(Nc3nc4c(-c5ccc(S(C)(=O)=O)cc5)cccn4n3)c2)CC1 | -4.5% (inactive)
25 | N#CC[C@H](C1CCCC1)n1cc(-c2ncnc3[nH]ccc23)cn1 | 8.46% (inactive)
26 | COc1cc2ncnc(Nc3ccc(O)cc3)c2cc1OC | -2.03% (inactive)
27 | CC(C)(C)c1nc2c3cc[nH]c(=O)c3c3cc(F)ccc3c2[nH]1 | -11.6% (inactive)
